Activity calls are given as the source filed them. No rule for the calls is given here.

Thyrotropin receptor (Homo sapiens), sequence (P16473 whole entry, looked up): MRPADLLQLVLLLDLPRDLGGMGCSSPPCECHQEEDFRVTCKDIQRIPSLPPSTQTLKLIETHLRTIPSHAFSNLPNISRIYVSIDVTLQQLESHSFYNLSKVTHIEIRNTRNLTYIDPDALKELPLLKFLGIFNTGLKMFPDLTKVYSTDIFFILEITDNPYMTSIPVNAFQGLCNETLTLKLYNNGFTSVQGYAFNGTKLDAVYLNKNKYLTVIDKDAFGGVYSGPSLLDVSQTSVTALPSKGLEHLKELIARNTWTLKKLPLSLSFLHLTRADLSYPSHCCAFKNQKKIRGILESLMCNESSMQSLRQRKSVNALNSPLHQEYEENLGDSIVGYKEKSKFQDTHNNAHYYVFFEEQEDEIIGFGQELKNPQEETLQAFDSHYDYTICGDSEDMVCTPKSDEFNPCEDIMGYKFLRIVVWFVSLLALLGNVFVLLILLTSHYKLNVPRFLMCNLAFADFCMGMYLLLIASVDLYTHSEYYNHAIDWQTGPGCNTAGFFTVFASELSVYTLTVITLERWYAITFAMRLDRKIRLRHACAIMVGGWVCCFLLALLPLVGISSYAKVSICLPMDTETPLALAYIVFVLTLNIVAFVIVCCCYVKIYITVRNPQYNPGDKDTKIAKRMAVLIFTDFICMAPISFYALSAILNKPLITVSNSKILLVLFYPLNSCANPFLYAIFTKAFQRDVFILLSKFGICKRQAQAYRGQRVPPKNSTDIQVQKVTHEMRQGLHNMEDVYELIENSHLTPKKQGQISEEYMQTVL

The target of this assay is Thyrotropin receptor (Homo sapiens) (UniProt P16473). As to the kind of experiment: Concentration-response assay for antagonists of the thyroid stimulating hormone receptor: ELISA activity detection. As to conditions: HEK293-TSHR, TSH-induced cAMP, ELISA chemiluminescence. The source says:
TSH is an alpha/beta heterodimeric glycoprotein hormone secreted from the anterior pituitary gland which belongs to the glycoprotein hormone family. The actions of TSH are mediated by a seven-transmembrane receptor, which upon TSH binding couples preferentially to the G-alpha (s) protein (Gs), resulting in activation of adenylate cyclase and increase in cyclic adenosine 3', 5' monophosphate (cAMP). The TSH receptor (THSR) is mainly expressed in thyroid follicular cells and regulates their growth and function. This cell based assay was conducted on a TSHR transfected HEK 293 cell line, measuring cAMP stimulation using antibody-based Homogeneous Time Resolved Fluorescence (HTRF). Our goal is to identify small molecules that will inhibit (antagonize) the thyroid-stimulating hormone receptor (TSHR), a member of the 7 transmembrane-spanning receptor (7TMR) family of cell surface receptors. TSHR-mediated hyperthyroidism is important in thyroid pathology. The development of small molecule antagonists of TSHR may lead to therapeutic approaches for TSHR-mediated hyperthyroidism caused by constitutively activating mutations or stimulating auto-antibodies associated with Graves' disease. Graves' disease is the leading cause of hyperthyroidism and is caused by autoantibodies that stimulate TSHR (TsAbs) causing thyroid growth and unregulated overproduction of thyroid hormones and existing treatments have liabilities (agranulocytosis). In addition, TSHRs are known to be expressed in multiple extrathyroidal tissues including bone, brain, kidney, testis, fat and cells of the immune system but the role of the TSHR in these tissues is not clear. Therefore, TSHR antagonists/inverse agonists could be used as probes of extrathyroidal TSHR function. Finally, TSHR inverse agonists, which are a subclass of antagonists that inhibit agonist-independent (or basal or constitutive) TSHR signaling, could be used to inhibit TSH-independent signaling in patients with recurrent or metastatic thyroid cancer who are receiving thyroid hormone to suppress TSH. A confirmatory assay of TSHR antagonists was conducted on a HEK 293 cell line stably expressing the TSHR, using an orthogonal detection technology to measure cAMP stimulation: an ELISA based cAMP competition assay using cAMP-Screen Direct System (Applied Biosystems, Foster City, CA).
Transiently transfected HEK-EM 293 cells or cells stably expressing TSHRs were seeded into 96-well plates at a density of 7 x10^4 cells per well in DMEM containing 10% FBS. Cells were cultured for 24 h before incubation for 20 min in HBSS/10 mM HEPES (pH 7.4). To determine the effect of the compound on TSH induced TSHR activity, cells were incubated for 20 min with the compound in HBSS/HEPES without IBMX and subsequently for 40 min with bovine TSH (Sigma) and the compound in HBSS/HEPES supplemented with 1 mM IBMX at 37 C. The levels of cAMP in cells incubated in HBSS/HEPES without IBMX were subtracted in all experiments. After aspiration of the incubation medium, cells were lysed using lysis buffer of the cAMP-Screen Direct system (Applied Biosystems, Foster City, CA). The cAMP content of the cell lysate was determined using the method described in the manufacturer's protocol. The chemiluminescence signal was measured in a VICTOR3 V 1420 multilabel counter (PerkinElmer, Norwalk, CT). The potencies (EC50 and IC50) of the ligands were obtained from dose-response curves by data analysis with GraphPad Prism 4 for Windows.
In general terms: In an ELISA, binding on a coated surface is turned into a signal by an enzyme label.
On to `COc1ccc(C2Nc3ccccc3C(=O)N2Cc2ccco2)cc1COc1ccccc1C` (stereo unspecified), for which the result was inactive.

With `COc1ccc(C2Nc3cccc(O)c3C(=O)N2Cc2ccco2)cc1COc1c(C)cc(NC(C)=O)cc1C` (stereo unspecified), the outcome was inactive.

What is called IC50 is the concentration needed to halve the response being measured. Turning to `CCc1cccc(CC)c1OCc1cc(C2Nc3ccccc3C(=O)N2Cc2ccco2)ccc1OC` (stereo unspecified), the IC50 is 22.3 µM (active).

For the molecule `COc1ccc(C2Nc3ccccc3C(=O)N2Cc2ccccc2)cc1COc1c(C)cccc1C` (stereo unspecified), the molecule was classed as inactive.

For `Cc1cccc(C)c1OCc1cccc(C2Nc3ccccc3C(=O)N2Cc2ccco2)c1` (stereo unspecified), the IC50 is 1.9 µM (active).

`COc1ccc(C2Nc3ccccc3C(=O)N2Cc2ccccn2)cc1COc1c(C)cccc1C` (stereo unspecified): the call was inactive.

`COc1ccc(C2Nc3ccccc3C(=O)N2Cc2ccco2)cc1CSc1c(C)cccc1C` (stereo unspecified): the IC50 is 9.9 µM (active).

Turning to `COc1ccc(C2Nc3ccccc3C(=O)N2Cc2cccnc2)cc1COc1c(C)cccc1C` (stereo unspecified), the IC50 was 3.5 µM (active).

As for `COc1ccc(C2Nc3ccccc3C(=O)N2Cc2ccc(C)o2)cc1COc1c(C)cccc1C` (stereo unspecified), the 50% inhibitory concentration (IC50) was 2.3 µM (active).

On to `COc1ccc(C2Nc3ccccc3C(=O)N2Cc2ccco2)cc1COc1c(C)cc(NC(C)=O)cc1C` (stereo unspecified), for which the IC50 is 2.3 µM (active).

For `COc1ccc(C2Nc3ccccc3C(=O)N2Cc2cccs2)cc1COc1c(C)cccc1C` (stereo unspecified), the concentration for half-maximal inhibition (IC50) is 1 µM (active).

The values above are taken from PubChem BioAssay AID504387 (National Center for Advancing Translational Sciences (NCATS), 2011).
